HP1b binding inh – HTS for Inhibitors of HP1-beta Chromodomain Interactions with Methylated Histone Tails | Chromobox protein homolog 1 (Homo sapiens), P83916 | AlphaScreen HP1-beta / biotin-H3K9me3 peptide binding | Potency, µM (titrated, usually from 114 µM), hits mostly inhibitors | actives 0.56% (n = 390,000) | AID 540317, 2011; note: nearly all actives have a fitted effect of over 70% in size
Target sequence (P83916 whole entry, looked up): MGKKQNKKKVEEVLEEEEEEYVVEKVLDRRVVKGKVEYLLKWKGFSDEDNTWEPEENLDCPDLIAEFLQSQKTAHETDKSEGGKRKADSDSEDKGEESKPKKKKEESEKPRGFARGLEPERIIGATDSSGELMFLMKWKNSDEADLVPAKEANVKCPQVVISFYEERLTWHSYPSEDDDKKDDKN
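HP1-beta protein (50 nM final) preincubated 30 min at room temperature with biotinylated H3(1-18)K9me3 peptide (50 nM) in PBS pH 7.4, 0.01% Tween-20, then compound added for 30 min. AlphaScreen streptavidin donor/nickel chelate acceptor beads (10 ug/mL final), 30 min dark, luminescence read.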
G9a block – qHTS Assay for Inhibitors of Histone Lysine Methyltransferase G9a. G9a H3K9 monomethylation, AlphaScreen, 2 h. Potency, µM (series often up to 102 µM), hits mostly inhibitors. actives 8.8% (n = 350,000); note: nearly all actives have a fitted effect of over 75% in size
Target sequence (Q96KQ7 913-1193 limits assumed): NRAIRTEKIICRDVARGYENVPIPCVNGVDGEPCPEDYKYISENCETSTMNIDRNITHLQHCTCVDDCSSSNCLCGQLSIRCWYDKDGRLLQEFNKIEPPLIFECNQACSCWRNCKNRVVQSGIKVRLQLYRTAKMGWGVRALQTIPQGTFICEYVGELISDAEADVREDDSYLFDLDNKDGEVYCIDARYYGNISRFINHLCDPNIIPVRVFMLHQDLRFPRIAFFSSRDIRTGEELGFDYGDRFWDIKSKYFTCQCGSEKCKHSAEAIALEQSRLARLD
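Methyltransferase reactions run at room temperature for 2 h (20 nM enzyme, 500 nM biotin-H3K9 peptide, 20 uM SAM) after a 15 min compound preincubation; product detected by AlphaScreen beads and anti-H3K9me1 antibody.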
L3MBTL1 block – qHTS Assay for the Inhibitors of L3MBTL1; actives 0.66% (n = 230,000); Potency, µM (top dose mostly 57.1 µM), hits mostly inhibitors; Lethal(3)malignant brain tumor-like protein 1 (Homo sapiens), Q9Y468; AlphaScreen L3MBTL1–H3K9me1 peptide binding; note: nearly all actives have a fitted effect of over 60% in size
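First, the protein-peptide complex forms for 30 min at room temperature (L3MBTL1 50 nM, biotinylated H3K9me1 peptide 75 nM). Next, compounds are pin-transferred and incubated 30 min. Finally, AlphaScreen beads are added and read after 30 min.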
BAZ2B block – qHTS Assay for Inhibitors of BAZ2B; Bromodomain adjacent to zinc finger domain protein 2B (Homo sapiens), Q9UIF8; AlphaScreen BAZ2B-H3K14Ac peptide displacement; Potency, µM (highest dose often 114 µM), usual class: inhibitors; actives 4.4% (n = 360,000); AID 504333, 2011; note: nearly all actives have a fitted effect of over 60% in size
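AlphaScreen displacement of biotin-H3(5-23)K14Ac peptide (50 nM final) from BAZ2B (50 nM final) in PBS pH 7.4, 0.01% Tween-20; complex preformed 30 min RT, then compounds (top 110 uM) 30 min RT, beads 20 min dark.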
JMJD2A Tudor inh – qHTS Assay for Inhibitors of JMJD2A-Tudor Domain; Lysine-specific demethylase 4A (Homo sapiens), O75164; AlphaScreen JMJD2A-Tudor / H3K4me3 peptide binding; Potency, µM (highest dose often 114 µM), actives largely listed as inhibitors; actives 4.4% (n = 390,000); AID 504339, 2011; note: nearly all actives have a fitted effect of over 50% in size
A number is an active result; n = inactive; u = inconclusive; x = no result shown; ! = repeats disagree; [ ] = remark or other dose. Sampled rows, rich in hits. Any-hit rate of the full collection: about 11%. Calls come from the whole dose curve; as a rule, active = well fitted inhibition curve with a large enough effect; inconclusive = small, poorly fitted or top-dose-only effect; inactive = no such curve, though single readings can be large or run the other way.

SMILES	HP1b binding inh	G9a block	L3MBTL1 block	BAZ2B block	JMJD2A Tudor inh
O=[N+]([O-])c1ccc2nc(SCc3ccccc3Cl)sc2c1	n	u	n	n	u
Clc1ccc(CN2CCN(c3ncccn3)CC2)c(Cl)c1	u	x	n	u	18µM
C#CCOCCOCCOCCNc1nc(N2CCN(C(=O)C([C@@H](C)CC)n3cc(C(N)COC(=O)C(F)(F)F)nn3)CC2)nc(N2CCN(C(=O)[C@H](Cc3cc4ccccc4[nH]3)n3cc(C(N)CO)nn3)CC2)n1 (some centres not stated)	n	x	x	x	50.1µM
CCOc1ccc2nc(NC(=O)CN3CCN(C)CC3)sc2c1	n	35µM	n	u	n
Cc1ccc(OCC(=O)Nc2ccc(N(C)C)cc2)cc1	u	8.9µM	n	n	u
S=C(NCc1ccncc1)Nc1ccc(Br)cc1Cl	n	u	x	n	n
Cc1ccc(OCC(O)CN2CCN(Cc3ccc4c(c3)OCO4)CC2)c(C)c1 (configuration not stated)	u	n	n	u	u
CC(C)C[C@H](NC(=O)c1nc[nH]c1C(=O)N[C@@H](CC(C)C)C(=O)OCc1ccccc1)C(=O)OCc1ccccc1	n	x	n	n	n
COc1ccc(OCC2c3cc(OC)c(OC)cc3CCN2C(=O)C(C)C)cc1 (configuration not stated)	n	u	x	n	56.2µM
O=[N+]([O-])c1cc(Cc2ccccc2)cc(C=Nc2ccc(N3CCOCC3)cc2)c1O	u	n	n	40µM	56µM
C=Cc1ccc(Cn2c(C)c(CNCCc3ccc(OCC)cc3)c(C(=O)O)c2C)cc1	n	n	x	u	u
O=C(O)c1ccc(Cl)c2c1C1C=CCC1C(c1ccccn1)N2 (configuration not stated)	x	2µM	x	25µM	x
COc1ccc(C)cc1NCc1cccc(OC)c1OC	u	7.9µM	n	45µM	6.3µM
Cc1ccc(NC(=O)C2CC2c2ccccc2)c([N+](=O)[O-])c1 (configuration not stated)	n	40µM	n	u	u
Cc1cc(C)c(Cn2c(=O)n(CCCC(=O)NCc3ccc4c(c3)OCO4)c(=O)c3sccc32)c(C)c1	n	n	x	n	n
O=C(c1ccco1)N1CCC2(CCCN(Cc3ccncc3)C2)CC1	x	n[12.7 µM]	x	x	x
COc1ccccc1-n1cc(-c2ccccc2)[nH]c1=S	n	10µM	x	u	u
Cc1ccc(CNC(=O)CCS(=O)(=O)c2cc3c4c(c2)CCN4C(=O)CC3)cc1	n	n	x	n	n
CCOC(=O)c1c(-c2ccccc2)csc1NC(=O)c1cc(-c2cccc(Cl)c2)on1	n	8.91µM	x	n	n
Cc1nn(-c2ccccc2)c(C)c1/C=N\NS(=O)(=O)c1ccc(Cl)cc1	n	3.2µM	x	n	n
CC(Sc1nc(N2CCOCC2)c2c(c1C#N)CC(C)(C)OC2)C(=O)Nc1ccccc1 (configuration not stated)	n	5.6µM	n	n	n
COc1cccc(CNc2ccc3[nH]c(=O)[nH]c3c2)c1OCc1ccc(F)cc1	u	u	u	44.7µM	39.8µM
CN(Cc1ccccc1)S(=O)(=O)c1ccc(NC(=S)NC(=O)C2CCCCC2)cc1	n	n	n	n	n
COc1ccc(C(=S)N2CCOCC2)cc1OC(=O)c1ccc([N+](=O)[O-])cc1[N+](=O)[O-]	u	40µM	x	u	n
Cc1c(C)c2ccc(OCC(=O)NCCCn3ccnc3)c(C)c2oc1=O	n	n	x	79.4µM	n
SMILES	HP1b binding inh	G9a block	L3MBTL1 block	BAZ2B block	JMJD2A Tudor inh
O=C(CC1Nc2ccccc2NC1=O)NCCc1ccccc1 (configuration not stated)	n	11µM	n	n	n
CCOc1cccc(C(=O)N(Cc2ccc(C)o2)C2CCS(=O)(=O)C2)c1 (configuration not stated)	n	n	x	n	n
O=C(NC(=S)Nc1cccc([N+](=O)[O-])c1)c1ccccc1	n	n	n	n	n
Cc1ccc(-c2csc(N3CCC[C@@H]3C(=O)NCCn3c(C(F)(F)F)nc4ccccc43)n2)cc1	n	u	n	u	u
c1ccc(-c2cc(-c3ccc(N4CCOCC4)cc3)nc3ccccc23)cc1	n	n	n	n	n
Cc1ccc2nc(-c3ccc(N=Nc4cc(S(=O)(=O)O)c5ccccc5c4O)cc3)sc2c1S(=O)(=O)O	14µM	x	x	x	18µM
CC(C)(C)C(=O)Nc1c(C(=O)N2CCN(c3ccc(F)cc3)CC2)oc2ccccc12	n	u	x	n	n
